A selection: hits, their analogues and other compounds. The true share with any hit is near 2.2%.
KLF5 inh = inhibitors of KLF5 expression | AID 1700 | 290,000 compounds, 0.23% hits | inhibition, % at 5 µM | DLD-1 KLF5 promoter-luciferase reporter, luminescence;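 active = inhibition above a per-plate limit of that plate's mean compound inhibition plus 3 SD, cut at about 60% in these data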;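 also: 0% = DMSO wells and 100% = LY294002 at 200 µM; higher means less KLF5 promoter-driven luciferase light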
BaF3 parental = reduces parental Ba/F3 cell viability, JAK2V617F counter-screen; CellTiter-Glo ATP luminescence; inhibition, % at 5.6 µM; 220,000 compounds, 1.1% hits;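 active = inhibition above a per-campaign cutoff, the mean inhibition of all tested compounds plus 3 SD, cut at about 27% in these data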;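 also: 0% = DMSO wells and 100% = JAK Inhibitor I control wells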
IEC-6 cytotox = IEC-6 cytotoxicity, counter-screen for KLF5 inhibitors; luminescence viability; inhibition, % at 5 µM; 290,000 compounds, 0.78% hits; AID 1825; in the data active = inhibition above about 22%;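 also: 0% = plate median of test compound wells and 100% = cytotoxic reference compound wells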
APP transl inh = APP translation inhibition | SH-SY5Y APP 5'UTR-luciferase reporter, luminescence | inhibition, % at 2 µM | 190,000 compounds, 0.82% hits;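 active = inhibition above a set limit, derived from the sample mean plus 3 SD, cut at about 45% in these data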
Ba/F3 V617F tox = lowers viability of Ba/F3 cells expressing EpoR and JAK2V617F; 220,000 compounds, 1.1% hits; inhibition, % at 5.6 µM; ATP luminescence; AID 1446;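 active = inhibition above the campaign mean plus 3 SD over all tested compounds, cut at about 24% in these data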;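 also: cytokine-independent growth of Ba/F3 cells driven by EpoR plus mutant JAK2; 0% = DMSO-treated cells and 100% = JAK inhibitor I control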
aSyn UTR inh = 5' untranslated region of α-synuclein, MLPCN primary screen; alpha-synuclein 5'UTR reporter, inhibitor activity; inhibition, % (tested at 7.5 µM); 300,000 compounds, 0.82% hits; AID 1813; in the data active = inhibition above about 60%;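 also: H4 neuroglioblastoma cells stably carrying SNCA 5'UTR luciferase fusion; 0% = DMSO wells and 100% = positive control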
Active calls of the source: *; x = no result shown.

SMILES | KLF5 inh | BaF3 parental | IEC-6 cytotox | APP transl inh | Ba/F3 V617F tox | aSyn UTR inh
O=C(Nc1ccncc1)Nc1cccc(C(F)(F)F)c1 | -14.5 | x | -1.1 | x | x | -0.6
CCc1ccc2nc(NC(=O)Cn3cnc4ccccc4c3=O)sc2c1 | -24.2 | 39.3* | 2.0 | -15.3 | 33.1* | -58.5
O=C(N/N=C/c1ccc([N+](=O)[O-])s1)c1ccncc1 | -9.2 | 8.1 | -3.9 | 14.5 | 0.8 | -63.7
N#CC1=C(N)Oc2c(ccc3cccnc23)C1c1ccccc1 (centres undefined) | 50.2 | 39.1* | 3.3 | x | 68.8* | 28.6
CCCCCCCCCCCCCCCC[n+]1cccc2ccccc21 | -4.5 | 81.9* | 28.3* | 23.0 | 100.8* | x
O=C(Oc1cccnc1)c1ccco1 | -12.9 | 2.2 | -3.3 | 45.7* | -3.9 | -9.7
O=C(NCC(c1cccs1)N1CCOCC1)c1ccc(Cl)cc1 (centres undefined) | x | x | x | x | x | -100.1
CCOc1ccc(CCNC(=O)CN2C(=O)NC3(CCCCC3)C2=O)cc1OCC | x | x | x | x | x | 9.7
CCCN(CCC)C(=O)C1CCN(c2ccc(S(=O)(=O)N3CCOCC3)cc2[N+](=O)[O-])CC1 | -37.0 | x | -1.4 | x | x | 23.1
Cc1nn(C)c(C)c1/C=C(/C(=O)C(C)(C)C)n1cncn1 | -5.7 | -4.2 | -4.3 | x | -6.6 | 88.9*
O=C(Nc1ccc(F)cc1F)Nc1ccc(F)cc1F | -68.5 | 55.7* | -0.9 | -45.3 | 17.8 | -86.6
O=C(Oc1c(CN2CCOCC2)cc(Cl)c2cccnc12)c1ccc(F)cc1 | -21.6 | 2.2 | -0.3 | 37.0 | -2.4 | 65.4*
S=C(Nc1ccc(Cl)cc1)N1CCCCC1 | -7.6 | 11.7 | 1.5 | 2.2 | 4.6 | -22.1
Cc1nn(-c2ccccc2Cl)c(Cl)c1/C=N/Nc1cccc(C(=O)O)c1 | -140.3 | 3.7 | -8.4 | -2.7 | -2.6 | 103.3*
CCC(=O)NC(Cc1ccccc1)c1ccc2c(c1)OCCCO2 (centres undefined) | -35.8 | 30.8* | -3.3 | -11.1 | 38.7* | -10.7
O=c1c2c(nc3c(-c4ccc(Cl)cc4)c[nH]n13)CCCC2 | -30.7 | 14.1 | 4.3 | 10.9 | 3.9 | 66.0*
COc1ccc(CN=C(Nc2ccccc2)SC2CC(=O)N(C)C2=O)cc1 (centres undefined) | -10.1 | 0.9 | -4.2 | 5.9 | -3.1 | -0.8
Cc1ccc(C(=O)N/N=C/c2cccc(OC(=O)/C=C/c3ccco3)c2)cn1 | -22.6 | 3.7 | -3.8 | -3.0 | -0.4 | -99.6
CCn1c(=O)cc(OCC(=O)N2CCCCCC2)c2ccccc21 | -24.7 | 2.6 | 2.7 | 55.4* | 1.7 | 18.2
CCC(C)Nc1nc(N)c([N+](=O)[O-])c(NCc2ccccc2)n1 (centres undefined) | 2.2 | x | 3.7 | x | x | 64.7*
O=C1SCC(c2ccccc2)=NN1Cc1ccccc1 | -71.2 | 32.4* | 3.1 | 14.5 | 4.9 | 5.7
CC(=O)Nc1cccc(OCC(=O)NC(C)C(C)C)c1 (centres undefined) | -3.0 | 1.1 | 3.1 | 68.9* | -0.8 | 8.5
O=S(=O)(c1ccc(OCC2CO2)cc1)c1ccc(OCC2CO2)cc1 (centres undefined) | -18.8 | 5.2 | -6.6 | 3.6 | -1.0 | 16.8
COC(=O)/C=C/c1ccc2c(c1)OCO2 | 11.7 | 9.0 | -0.9 | 10.7 | 1.6 | -22.0
CCC(Oc1ccccc1)C(=O)Nc1cc(C)on1 (centres undefined) | 1.4 | -2.5 | 1.3 | 4.7 | -0.8 | 5.9
SMILES | KLF5 inh | BaF3 parental | IEC-6 cytotox | APP transl inh | Ba/F3 V617F tox | aSyn UTR inh
CCN(CC)c1ccc(C2=NNC(=O)CC2C)cc1[N+](=O)[O-] (centres undefined) | -30.4 | 3.0 | -1.3 | -9.7 | 6.5 | 98.5*
CCSc1nnc(-c2ccc(S(=O)(=O)N3CCOCC3)cc2)n1C | 2.7 | x | 8.5 | x | x | 9.6
Fc1ccc(Nc2ccc3ccccc3n2)c(F)c1 | 13.5 | 1.4 | 10.9 | -199.5 | 5.0 | 59.6
CCN(CC(=O)NCc1cccs1)C(=O)c1cccc(S(=O)(=O)Nc2ccc(OC)cc2)c1 | x | x | x | x | x | 2.7
CCOC(=O)c1sc2nc(CSc3ccccc3)nc(N3CCCN(C)CC3)c2c1C | 16.9 | 1.6 | 4.0 | 18.4 | 4.7 | 78.3*
CCOC(=O)c1cnc(Nc2nc3ccccc3o2)nc1C | -109.8 | 3.8 | -1.7 | -104.4 | 1.3 | 85.9*
c1ccc(-c2noc(-c3cccnc3)n2)nc1 | -111.8 | 8.6 | 6.9 | -75.0 | 2.9 | -48.3
Cc1ccc2nc(NC(=O)C3CCN(S(=O)(=O)c4cc([N+](=O)[O-])ccc4Cl)CC3)sc2c1 | 14.0 | 38.0* | 2.5 | 9.2 | 37.3* | -4.6
Cc1ccc(OCC(=O)Nc2sc3c(c2C#N)CC(C)(C)NC3(C)C)cc1 | -55.2 | 7.2 | -4.4 | 26.4 | -0.7 | -7.0
O=C(N/N=C/c1ccccc1Cl)c1n[nH]c2c1CCCC2 | -79.5 | 4.0 | 8.6 | -131.3 | 0.8 | 83.5*

Assay outcomes (PubChem BioAssay)
